Results filed as inconclusive are left out. A call without a number means that no potency is given here. Active and inactive are the calls of the source. The call rests on the fitted dose curve; in most records, active means well fitted inhibition curve with a large enough effect; inconclusive means small, poorly fitted or top-dose-only effect; inactive means flat fitted curve, though single readings scatter.
Potency means the concentration at half of the fitted maximal effect.

The test in a line: P-glycoprotein substrates identified in KB-8-5-11 adenocarcinoma cell line, qHTS therapeutic library screen (AID 1346987). Further: nearly all actives have a fitted effect of over 65% in size. As to conditions: KB-8-5-11 (P-gp overexpressing) viability, CellTiter-Glo, 72 h; series mostly up to 44.5 µM. An outline of the steps:
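P-gp-mediated resistance screen: KB-8-5-11 cells treated 72 h with compounds in dose-response. CellTiter-Glo viability.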
Background: qHTS replaces the single test concentration by a dilution series.
`Cc1cc2occ(CN(C)CCN(C)Cc3cn(-c4cccc(C(F)(F)F)c4)c4ccccc34)c(=O)c2cc1C`: the Potency is 18.4 µM (active). Regarding `CN(C)CCOc1cc(NS(=O)(=O)c2c(Cl)cc(C(F)(F)F)cc2Cl)ccc1Cl`, the Potency entry is “inactive”. For the compound `CCCC(=O)O[C@]1(C(=O)COC(=O)CC)[C@@H](C)C[C@H]2[C@@H]3CCC4=CC(=O)C=C[C@]4(C)[C@@]3(F)[C@@H](O)C[C@@]21C`, the Potency entry is “inactive”.

In the case of `CC(=O)NC(C(=O)O[C@H]1CCC(C)(C)[C@@H]2CC=C3C(=O)OCC3(O)[C@@]12C)C(C)C` (some centres undefined), the Potency result is “inactive”.

For the origin of these results see PubChem BioAssay (NCATS).
